Screening data deposited in PubChem by NMMLSC.
RGS16-Gao HTS = modulators of RGS16 binding to Galphao, primary screen, biochemical, human proteins, multiplexed bead flow cytometry; Regulator of G-protein signaling 16 (Homo sapiens) + Guanine nucleotide-binding protein …; 220,000 tested, 0.38% active; binding response (% of control), % at 10 µM; bead-based flow cytometry RGS16-Galphao binding, fluorescence; actives lie on both sides; call rule not given here;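 note: Galphao activated by GDP with aluminum fluoride before binding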
Target sequence (O15492 whole entry, looked up): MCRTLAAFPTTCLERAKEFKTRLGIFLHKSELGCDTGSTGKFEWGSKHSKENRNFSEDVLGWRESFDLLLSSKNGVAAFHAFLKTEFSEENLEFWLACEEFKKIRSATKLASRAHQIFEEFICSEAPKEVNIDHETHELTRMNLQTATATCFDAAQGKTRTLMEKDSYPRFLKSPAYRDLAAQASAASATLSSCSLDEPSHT
Target sequence (P09471 whole entry, looked up): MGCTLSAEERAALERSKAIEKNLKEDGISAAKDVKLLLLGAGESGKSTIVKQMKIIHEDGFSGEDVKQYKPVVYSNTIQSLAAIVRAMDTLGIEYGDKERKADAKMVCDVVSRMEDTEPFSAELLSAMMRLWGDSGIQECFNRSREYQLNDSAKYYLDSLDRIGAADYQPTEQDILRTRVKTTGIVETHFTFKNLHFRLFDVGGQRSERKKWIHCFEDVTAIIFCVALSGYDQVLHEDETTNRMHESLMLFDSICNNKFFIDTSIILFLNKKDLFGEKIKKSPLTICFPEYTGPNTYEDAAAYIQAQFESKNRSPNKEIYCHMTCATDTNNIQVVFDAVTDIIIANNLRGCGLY
GSH bead fluor = compound fluorescence on glutathione beads, profiling panel, artefact control, biophysical, 488/530 nm, flow cytometry; GSH beads flow cytometry, compound fluorescence 488/530 nm; active compounds read high; 190,000 tested, 0.25% active; fluorescence (KMESF) at 10 µM; in the data active = fluorescence above about 89;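 note: glutathione beads carrying GST-tagged Bcl family fusion proteins plus one bare bead set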
RGS4-Gao reg = modulators of RGS4 binding to Galphao, primary screen, biochemical, multiplexed bead flow cytometry. Guanine nucleotide-binding protein G(o) subunit alpha (Homo sapiens), P09471. actives lie on both sides. binding response (% of control), % at 10 µM. 220,000 tested, 0.33% active; in the data active = binding response below about 49% or above about 150%; inactive = in between;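 note: fluorescent Galphao activated with aluminum fluoride binding bead-coupled RGS4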
RGS7-Gao reg = RGS7-Galphao binding modulators, primary screen, biochemical, multiplexed bead flow cytometry. binding response (% of control), % at 10 µM. 220,000 tested, 0.35% active. actives lie on both sides; in the data active = binding response below about 49% or above about 150%; inconclusive = no clear call, values can overlap the other calls; inactive = in between;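 note: fluorescent Galphao held in activated GDP-AlF4 state binding bead-coupled RGS7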
Avidin fluor = green autofluorescence of compounds with avidin beads – biophysical, 488/530 nm, flow cytometry, artefact control, profiling panel. compound fluorescence 488/530 nm; active compounds read high. fluorescence (KMESF) at 10 µM. 220,000 tested, 0.38% active; in the data active = fluorescence above about 47
RGS8-Gao = RGS8-Galphao binding modulators, primary screen, biochemical, multiplexed bead flow cytometry | Guanine nucleotide-binding protein G(o) subunit alpha (Homo sapiens), P09471 | actives lie on both sides | response (percent of control binding), % at 10 µM | 220,000 tested, 0.34% active; in the data active = response below about 60% or above about 140%; inactive = in between;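 note: Galphao activated as the GDP aluminium fluoride complex binding bead-coupled RGS8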
Each line names hits and unclear results; the compound was inactive in the other large screens; [ ] = another dose, or the depositor's remark. In the library only some 1.2% were active in any assay of this set; here they are far more common.

COc1ccc(OCCN(C)Cc2ccccc2)cc1	none
N#C/C(=C\c1ccc(N2CCOCC2)o1)C(=O)NCCc1ccccc1	none
O=C(c1ccco1)N1CCN(C(c2ccc(F)cc2)c2nnnn2Cc2cccs2)CC1 (stereo not drawn)	GSH bead fluor 260
O=S(=O)(Nc1ccc(Cl)cc1)c1ccc2c(c1)CCO2	RGS7-Gao reg inconclusive, Avidin fluor 62 (no result: GSH bead fluor)
CC(=O)c1ccc(NC(=O)COc2ccc3c(c2)OCO3)cc1	none
CCCSC1=N/C(=C\c2ccc3c(c2)OCO3)C(=O)S1	Avidin fluor 60
Cc1ccc(C(=O)Nc2ccc(CC(=O)O)cc2)o1	GSH bead fluor 254
CCOc1ccc(-n2c(=O)c3sccc3n(Cc3cccc([N+](=O)[O-])c3)c2=O)cc1	none
O=C(NCc1ccccc1)c1cc2ccccc2o1	none
O=C(Cn1c2[n+](c3ccc(C(F)(F)F)cc31)CCCCC2)Nc1ccccc1	none
N#Cc1cc(-c2ccccc2)cnc1Sc1ccc(Cl)cc1	none
CCOC(=O)C1C(=O)OC(C)(C)C1C(CC)C(=O)c1c(C)cc(C)cc1C (stereo not drawn)	RGS7-Gao reg inconclusive (no result: GSH bead fluor)
O=C(NCCCn1ccnc1)/C(=C\c1cccnc1)NC(=O)c1ccccc1F	none
CC(Oc1ccc(Cl)cc1Cl)c1nc(-c2ccc(NC(=O)c3cccnc3)cc2)no1 (stereo not drawn)	none
COc1ccc(-c2cc(C#N)nc(N3CCNCC3)n2)cc1	Avidin fluor 49
CC[n+]1c(/C=C2/C=C(C)CC(C)(C)C2)sc2ccc(OC)cc21	RGS4-Gao reg 181.0[activator], RGS7-Gao reg 162.7[activator], Avidin fluor 95
CCOC(=O)c1ccc(S(=O)(=O)N2CCN(CC(=O)NC(=O)NC3CCCCC3)CC2)cc1	RGS16-Gao HTS 185[activator], RGS4-Gao reg 188[activator], RGS7-Gao reg 176[activator], RGS8-Gao 152[activator]
Cc1ccc2c(c1)oc(=O)n2CC(=O)c1ccccc1	RGS7-Gao reg inconclusive (no result: GSH bead fluor)
Cc1ccc(CSc2nnc(-c3ccncc3)n2N)cc1	RGS7-Gao reg inconclusive (no result: GSH bead fluor)
Fc1ccc2c(Cl)c(-c3nnc(-c4cccs4)o3)sc2c1	GSH bead fluor 255
CN(C)C(CNC(=O)c1ccc(S(=O)(=O)N(C)C)cc1)Cc1ccccc1 (stereo not drawn)	RGS7-Gao reg inconclusive
O=C(COC(=O)COc1ccccc1)Nc1ccc(S(=O)(=O)N2CCOCC2)cc1	RGS7-Gao reg inconclusive
CC(C)Cn1cnc2c(c(-c3ccccc3)c(-c3ccccc3)n2Cc2ccco2)c1=N	GSH bead fluor 251
c1ccc(-c2nccnc2-c2ccccc2)cc1	RGS7-Gao reg inconclusive (no result: GSH bead fluor)
O=C(Nc1ccc2c(c1)OCCO2)C1CCCN1S(=O)(=O)c1ccc(Cl)cc1 (stereo not drawn)	GSH bead fluor 261
CCCCN1C(=O)c2ccc(C(=O)Nc3c(N)n(CCCC)c(=O)n(C)c3=O)cc2C1=O	GSH bead fluor 271
COc1cccc(N=Nc2c(N)[nH]n3c(=O)c4c(nc23)CCCC4)c1	none
COC(=O)c1cnc(NNS(=O)(=O)c2ccc(C(F)(F)F)cc2)nc1C(F)(F)F	RGS7-Gao reg inconclusive (no result: GSH bead fluor)
Cc1ccnc(NS(=O)(=O)c2ccc3c(c2)CCO3)c1	RGS7-Gao reg inconclusive (no result: GSH bead fluor)
NC(=O)c1ccc(NC(=O)CSc2nnc(-c3ccccn3)n2N)cc1	none
CCCn1c(N2CCOCC2)nc2c1c(=O)[nH]c(=O)n2C	Avidin fluor 60
Cc1noc(C)c1COc1ccc(C(=O)OCC(=O)Nc2cccc(S(=O)(=O)N3CCOCC3)c2)cc1	none
CSCC[C@H](NC(=O)OC(C)(C)C)C(=O)N/N=C/c1ccc2nccnc2c1	RGS7-Gao reg inconclusive (no result: GSH bead fluor)
Cc1cc2cc(CN(C(=O)C3CC3)C3CCCC3)c3nnnn3c2cc1C	Avidin fluor 61
CC1CCN(C(c2ccc(N(C)C)cc2)c2nnnn2Cc2ccc(F)cc2)CC1 (stereo not drawn)	GSH bead fluor 251
COc1cc(Cl)cc(C2NC(=S)NC(c3ccccc3)=C2C(C)=O)c1OCC(=O)O (stereo not drawn)	none
